Experiments:
Assay in all cases: log2 ratio of Biotin-Ahx-Ub-VS probe labelling (fragment/DMSO); higher = less target engagement (more negative = stronger competition), active = hit call of the paper (q ≤ 0.05, log2 ratio ≤ -1)
Settings in all cases: compound concentration: 200 uM; treatment time: 3 h
OTUD6B = target: T1, OTUD6B (UniProt Q8N6M0)
T1 sequence (whole entry): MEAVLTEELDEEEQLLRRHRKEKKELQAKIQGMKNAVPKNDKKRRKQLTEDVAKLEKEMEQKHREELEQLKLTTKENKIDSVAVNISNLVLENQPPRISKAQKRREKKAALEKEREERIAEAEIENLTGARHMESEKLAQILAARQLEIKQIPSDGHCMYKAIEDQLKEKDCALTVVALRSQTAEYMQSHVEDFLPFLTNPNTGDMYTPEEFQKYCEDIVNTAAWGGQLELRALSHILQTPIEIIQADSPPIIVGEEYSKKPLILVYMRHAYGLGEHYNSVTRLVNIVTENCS
Outline: (§1)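 Triplicate samples of HEK293T lysate, 495 µg each, received fragment at 200 µM or vehicle for 3 h, followed by Biotin-Ahx-Ub-VS (0.5 µM final) for 1 h. After NeutrAvidin enrichment of labelled DUBs and LysC/trypsin digestion, peptides were run by diaPASEF LC-MS/MS. The values are average log2 fragment/vehicle ratios from global-median-normalised Spectronaut label-free quantities, tested by unpaired t-test on proteins having ≥2 unique peptides.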

OTUD7B = target: T2, OTUD7B (UniProt Q6GQQ9)
T2 sequence (whole entry): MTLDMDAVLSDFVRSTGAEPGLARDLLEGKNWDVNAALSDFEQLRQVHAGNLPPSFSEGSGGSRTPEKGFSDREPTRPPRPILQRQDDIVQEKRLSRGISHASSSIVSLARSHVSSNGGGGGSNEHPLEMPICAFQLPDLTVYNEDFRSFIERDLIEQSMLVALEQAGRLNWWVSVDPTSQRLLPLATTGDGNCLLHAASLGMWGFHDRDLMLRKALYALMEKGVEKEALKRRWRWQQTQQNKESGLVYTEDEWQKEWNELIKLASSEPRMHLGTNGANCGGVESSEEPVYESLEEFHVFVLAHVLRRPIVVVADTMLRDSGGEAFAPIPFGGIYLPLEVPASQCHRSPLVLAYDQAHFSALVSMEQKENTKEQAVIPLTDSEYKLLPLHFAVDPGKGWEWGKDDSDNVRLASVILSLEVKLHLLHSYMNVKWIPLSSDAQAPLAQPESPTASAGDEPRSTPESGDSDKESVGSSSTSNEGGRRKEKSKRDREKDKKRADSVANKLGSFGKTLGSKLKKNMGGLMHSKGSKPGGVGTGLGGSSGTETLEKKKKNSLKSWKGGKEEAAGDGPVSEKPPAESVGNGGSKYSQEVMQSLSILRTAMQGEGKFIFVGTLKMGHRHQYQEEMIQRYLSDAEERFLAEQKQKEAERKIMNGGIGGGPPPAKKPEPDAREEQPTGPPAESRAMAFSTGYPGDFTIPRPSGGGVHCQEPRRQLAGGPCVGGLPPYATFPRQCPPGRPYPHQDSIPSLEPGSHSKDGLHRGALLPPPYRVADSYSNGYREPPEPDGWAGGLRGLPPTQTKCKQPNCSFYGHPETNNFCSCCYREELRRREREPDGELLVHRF
Outline: as §1

PRPF8 = PRPF8 (UniProt Q6P2Q9)
Outline: as §1

PSMD7 = target: T3, PSMD7 (UniProt P51665)
T3 sequence (whole entry): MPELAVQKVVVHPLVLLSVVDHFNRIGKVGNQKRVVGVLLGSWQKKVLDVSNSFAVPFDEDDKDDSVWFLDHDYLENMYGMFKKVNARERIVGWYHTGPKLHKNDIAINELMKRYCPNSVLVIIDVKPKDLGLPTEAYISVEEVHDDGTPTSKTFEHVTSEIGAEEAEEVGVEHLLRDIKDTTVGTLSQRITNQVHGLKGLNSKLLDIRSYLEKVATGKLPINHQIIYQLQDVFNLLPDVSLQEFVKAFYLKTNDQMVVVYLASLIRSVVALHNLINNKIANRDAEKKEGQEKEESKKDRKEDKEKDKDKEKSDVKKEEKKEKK
Outline: as §1

UCHL1 = UCHL1 (UniProt P09936)
Outline: as §1

UCHL3 = target: T4, UCHL3 (UniProt P15374)
T4 sequence (whole entry): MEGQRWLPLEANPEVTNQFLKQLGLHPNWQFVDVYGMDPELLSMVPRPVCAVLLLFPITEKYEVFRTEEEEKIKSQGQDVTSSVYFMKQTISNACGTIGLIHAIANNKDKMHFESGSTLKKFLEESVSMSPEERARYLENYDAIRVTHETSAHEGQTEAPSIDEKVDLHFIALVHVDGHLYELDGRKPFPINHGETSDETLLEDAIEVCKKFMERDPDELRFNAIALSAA
Outline: as §1

UCHL5 = target: T5, UCHL5 (UniProt Q9Y5K5)
T5 sequence (whole entry): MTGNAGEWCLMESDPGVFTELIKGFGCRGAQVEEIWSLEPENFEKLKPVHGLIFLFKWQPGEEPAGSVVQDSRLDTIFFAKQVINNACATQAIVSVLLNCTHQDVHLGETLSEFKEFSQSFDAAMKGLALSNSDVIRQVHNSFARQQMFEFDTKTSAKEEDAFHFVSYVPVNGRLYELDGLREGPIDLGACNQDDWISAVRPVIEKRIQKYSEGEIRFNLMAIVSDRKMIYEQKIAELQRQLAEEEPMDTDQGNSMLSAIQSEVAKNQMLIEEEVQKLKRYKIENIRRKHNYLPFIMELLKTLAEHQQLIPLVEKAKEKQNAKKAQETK
Outline: as §1

USP10 = USP10 (UniProt Q14694)
Outline: as §1

USP15 = target: T6, USP15 (UniProt Q9Y4E8)
T6 sequence (whole entry): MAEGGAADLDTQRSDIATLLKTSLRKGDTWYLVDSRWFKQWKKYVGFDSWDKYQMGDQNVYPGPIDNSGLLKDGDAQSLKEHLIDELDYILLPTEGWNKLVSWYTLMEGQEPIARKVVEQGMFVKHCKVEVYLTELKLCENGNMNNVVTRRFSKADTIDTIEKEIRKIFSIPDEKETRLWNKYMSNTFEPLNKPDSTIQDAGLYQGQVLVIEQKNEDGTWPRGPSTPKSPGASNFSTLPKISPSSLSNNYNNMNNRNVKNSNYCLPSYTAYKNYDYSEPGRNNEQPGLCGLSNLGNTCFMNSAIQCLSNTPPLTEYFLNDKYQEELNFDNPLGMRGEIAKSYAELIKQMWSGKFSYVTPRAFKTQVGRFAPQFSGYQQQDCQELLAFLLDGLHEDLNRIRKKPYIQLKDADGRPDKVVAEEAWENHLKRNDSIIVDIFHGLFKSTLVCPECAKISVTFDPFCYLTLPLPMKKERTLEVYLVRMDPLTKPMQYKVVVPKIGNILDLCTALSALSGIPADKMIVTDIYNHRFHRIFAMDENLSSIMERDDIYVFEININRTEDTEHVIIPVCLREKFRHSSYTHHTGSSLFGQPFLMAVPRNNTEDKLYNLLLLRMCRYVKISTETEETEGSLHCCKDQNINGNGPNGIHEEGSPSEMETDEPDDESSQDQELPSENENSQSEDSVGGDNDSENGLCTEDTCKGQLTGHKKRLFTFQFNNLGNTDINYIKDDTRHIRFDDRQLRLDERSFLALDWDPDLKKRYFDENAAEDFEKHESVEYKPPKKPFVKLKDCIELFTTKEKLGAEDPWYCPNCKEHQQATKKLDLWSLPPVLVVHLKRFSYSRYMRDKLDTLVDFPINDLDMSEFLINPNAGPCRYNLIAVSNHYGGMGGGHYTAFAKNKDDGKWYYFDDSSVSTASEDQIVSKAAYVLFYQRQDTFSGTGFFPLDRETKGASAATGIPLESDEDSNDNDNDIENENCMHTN
Outline: as §1

USP16 = USP16 (UniProt Q9Y5T5)
Outline: as §1

Measured: log2 ratio of Biotin-Ahx-Ub-VS probe labelling

Chain of USP10 (Q14694 whole entry): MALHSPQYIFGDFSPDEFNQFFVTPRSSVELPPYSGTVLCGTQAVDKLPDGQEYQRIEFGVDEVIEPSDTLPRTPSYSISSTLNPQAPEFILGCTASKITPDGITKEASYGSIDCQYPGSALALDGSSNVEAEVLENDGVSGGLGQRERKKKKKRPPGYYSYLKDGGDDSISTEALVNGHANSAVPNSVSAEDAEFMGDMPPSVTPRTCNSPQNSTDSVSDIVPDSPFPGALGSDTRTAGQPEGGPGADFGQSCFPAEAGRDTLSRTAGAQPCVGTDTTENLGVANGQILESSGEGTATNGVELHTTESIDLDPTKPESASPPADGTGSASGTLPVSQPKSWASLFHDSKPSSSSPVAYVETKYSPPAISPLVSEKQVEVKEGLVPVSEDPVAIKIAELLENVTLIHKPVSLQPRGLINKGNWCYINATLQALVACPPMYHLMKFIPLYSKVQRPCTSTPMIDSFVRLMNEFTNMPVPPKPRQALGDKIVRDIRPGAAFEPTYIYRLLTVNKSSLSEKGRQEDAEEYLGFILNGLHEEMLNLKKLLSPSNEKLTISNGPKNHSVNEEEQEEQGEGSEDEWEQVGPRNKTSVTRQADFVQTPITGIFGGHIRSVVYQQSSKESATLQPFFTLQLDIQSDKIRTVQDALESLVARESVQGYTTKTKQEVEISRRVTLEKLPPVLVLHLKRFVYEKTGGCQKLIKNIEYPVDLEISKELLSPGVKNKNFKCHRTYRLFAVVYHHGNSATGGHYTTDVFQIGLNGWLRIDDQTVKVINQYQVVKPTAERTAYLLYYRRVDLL
Chain of USP16 (Q9Y5T5 whole entry, looked up): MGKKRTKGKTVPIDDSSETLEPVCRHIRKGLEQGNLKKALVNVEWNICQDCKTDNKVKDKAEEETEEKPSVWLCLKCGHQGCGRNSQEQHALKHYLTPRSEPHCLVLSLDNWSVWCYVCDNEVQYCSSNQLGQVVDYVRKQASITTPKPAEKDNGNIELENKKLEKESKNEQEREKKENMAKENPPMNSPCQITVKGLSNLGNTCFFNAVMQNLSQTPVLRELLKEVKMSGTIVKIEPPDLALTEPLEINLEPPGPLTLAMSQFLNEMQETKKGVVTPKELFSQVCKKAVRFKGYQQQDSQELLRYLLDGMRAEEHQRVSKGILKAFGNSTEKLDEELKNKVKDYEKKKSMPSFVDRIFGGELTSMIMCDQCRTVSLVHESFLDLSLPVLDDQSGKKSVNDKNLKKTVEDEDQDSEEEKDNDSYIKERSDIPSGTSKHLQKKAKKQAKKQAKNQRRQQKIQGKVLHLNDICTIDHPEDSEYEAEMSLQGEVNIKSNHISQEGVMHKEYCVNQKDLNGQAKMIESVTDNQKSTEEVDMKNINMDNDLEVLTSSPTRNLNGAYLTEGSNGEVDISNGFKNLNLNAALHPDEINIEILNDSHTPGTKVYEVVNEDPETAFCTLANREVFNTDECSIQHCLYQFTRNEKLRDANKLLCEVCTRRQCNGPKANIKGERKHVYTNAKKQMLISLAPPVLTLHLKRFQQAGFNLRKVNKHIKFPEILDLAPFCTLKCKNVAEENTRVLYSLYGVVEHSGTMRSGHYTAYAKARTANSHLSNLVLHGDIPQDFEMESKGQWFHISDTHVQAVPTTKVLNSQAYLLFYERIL
Chain of UCHL1 (P09936 whole entry, looked up): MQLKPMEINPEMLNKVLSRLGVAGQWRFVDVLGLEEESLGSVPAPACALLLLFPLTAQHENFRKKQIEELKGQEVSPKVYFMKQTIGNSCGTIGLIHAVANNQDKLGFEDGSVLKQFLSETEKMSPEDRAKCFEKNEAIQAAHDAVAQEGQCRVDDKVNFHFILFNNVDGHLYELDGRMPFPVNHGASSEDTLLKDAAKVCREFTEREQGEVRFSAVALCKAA

Cc1cc(NC(=O)CCl)n(-c2ccccc2)n1
active: UCHL1 -1.18
inactive: OTUD6B -0.0228 | OTUD7B -0.528 | PRPF8 0.173 | PSMD7 0.00596 | UCHL3 0.614 | UCHL5 -0.0207 | USP10 -0.234 | USP15 -0.2 | USP16 -0.321
